This note sets out measurements from PubChem BioAssay (NCI).

The panel holds about 83,000 compounds, 20% with a hit somewhere; the sample as a whole holds those more often.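 Method: cells in 96-well plates; compound added at one concentration; 48 h incubation; percent growth measured; values under 10 scored active.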 A number with no mark means an inactive call. The source made the active and inactive calls.

Among the test systems are SK-MEL-2 melanoma; EKVX NSCLC; SN12C renal; UO-31 renal; TK-10 renal; ACHN renal; CAKI-1 renal; A498 renal; CCRF-CEM leukemia; MOLT-4 leukemia; SR leukemia; RPMI-8226 leukemia; OVCAR-8 ovarian; OVCAR-5 ovarian; OVCAR-4 ovarian; SK-OV-3 ovarian; IGROV1 ovarian; OVCAR-3 ovarian; HS 578T breast; NCI/ADR-RES ovarian.
Experiment in all cases: NCI-60 one-dose screen, 48 h (100 = growth as untreated, 0 = no growth, -100 = all killed)
Holding throughout (conditions): 10 µM unless noted

With `Cc1ccc(C(=O)Nc2ccc(-n3ccnc3)c(C(F)(F)F)c2)cc1C#Cc1cnc2cccnn12`, the growth was -23.6% (active) in the assay with SK-MEL-2 melanoma; 27.5% in the assay with EKVX NSCLC; 14.4% in the assay with SN12C renal; 5.87% (active) in the assay with UO-31 renal; 23% in the assay on TK-10 renal; 12.3% in the assay with ACHN renal. Besides, the growth is -4.4% (active) in the assay on CAKI-1 renal; -6.46% (active) in the assay with A498 renal; 22.9% in the assay with CCRF-CEM leukemia; -32.5% (active) with MOLT-4 leukemia; 13.8% in the assay on SR leukemia; -4.27% (active) with RPMI-8226 leukemia. Also, the growth in the assay with OVCAR-8 ovarian was 18.6%; with OVCAR-5 ovarian it was 39.8%; with OVCAR-4 ovarian it was 13.6%; in the assay on SK-OV-3 ovarian, 48%; in the assay with IGROV1 ovarian, 20%; with OVCAR-3 ovarian, 45.4%. The growth in the assay with HS 578T breast is -7.38% (active); with NCI/ADR-RES ovarian, 24.7%.

Regarding `O=c1c(-c2nc(-c3ccccc3)c(-c3ccccc3)[nH]2)coc2ccc(F)cc12`, the growth is 62.9% in the assay on SK-MEL-2 melanoma; 25.7% in the assay with EKVX NSCLC; 68.9% in the assay on SN12C renal; 40.4% with UO-31 renal; 94.3% with TK-10 renal; 51% with ACHN renal. In addition, the growth is 64.9% with CAKI-1 renal; 109% in the assay with A498 renal; 49% with CCRF-CEM leukemia; 23.6% in the assay with MOLT-4 leukemia; 63.5% in the assay with SR leukemia; 32.1% in the assay on RPMI-8226 leukemia. In addition, the growth in the assay with OVCAR-8 ovarian is 82.6%; in the assay on OVCAR-5 ovarian it was 96.1%; with OVCAR-4 ovarian, 47.3%; in the assay with SK-OV-3 ovarian, 68.2%; in the assay on IGROV1 ovarian it was 62.8%; with OVCAR-3 ovarian, 33.3%. Besides, the growth in the assay with HS 578T breast was 71.6%; in the assay with NCI/ADR-RES ovarian, 51.4%.

For `O=C(N/N=C/c1ccc(-c2cccc([N+](=O)[O-])c2)s1)c1[nH]c2ccc(Br)cc2c1-c1ccccc1`, the growth with SK-MEL-2 melanoma is 84.4%; with EKVX NSCLC it was 94.7%; with SN12C renal, 91.4%; in the assay on UO-31 renal, 82.1%; in the assay with TK-10 renal, 101%; in the assay with ACHN renal, 87.3%. Further, the growth in the assay on CAKI-1 renal is 90.4%; in the assay with A498 renal it was 132%; in the assay on CCRF-CEM leukemia it was 91%; in the assay with MOLT-4 leukemia, 69.3%; in the assay with SR leukemia, 69.9%; in the assay with RPMI-8226 leukemia, 89.2%. In addition, the growth in the assay on OVCAR-8 ovarian is 95.9%; with OVCAR-5 ovarian, 106%; with OVCAR-4 ovarian, 82.1%; in the assay with SK-OV-3 ovarian it was 93.4%; in the assay on IGROV1 ovarian, 102%; in the assay with OVCAR-3 ovarian, 62.1%. For the same compound, the growth with HS 578T breast is 82.4%; with NCI/ADR-RES ovarian, 105%.

`O=C(N/N=C/c1ccsc1)c1[nH]c2ccc(Br)cc2c1-c1ccccc1`: the growth is -82.8% (active) in the assay with SK-MEL-2 melanoma; -26.3% (active) in the assay with EKVX NSCLC; -87.5% (active) with SN12C renal; -49.4% (active) in the assay with UO-31 renal; -13.3% (active) with TK-10 renal; -28% (active) in the assay with ACHN renal. Besides, the growth with CAKI-1 renal is -21.8% (active); in the assay with A498 renal, -48.1% (active); in the assay with CCRF-CEM leukemia it was 6.69% (active); in the assay with MOLT-4 leukemia it was -8.25% (active); in the assay on SR leukemia it was 2.42% (active); in the assay on RPMI-8226 leukemia, 1.5% (active). The growth was -49.4% (active) in the assay with OVCAR-8 ovarian; -57.4% (active) in the assay with OVCAR-5 ovarian; -30.8% (active) with OVCAR-4 ovarian; -36.9% (active) in the assay on SK-OV-3 ovarian; -57% (active) in the assay with IGROV1 ovarian; -72.9% (active) with OVCAR-3 ovarian. Besides, the growth with HS 578T breast was -13.3% (active); in the assay with NCI/ADR-RES ovarian it was -42% (active).

For `O=C(N/N=C/c1occc1Br)c1[nH]c2ccc(Br)cc2c1-c1ccccc1`, the growth in the assay on SK-MEL-2 melanoma is -88.8% (active); with EKVX NSCLC, -94.1% (active); with SN12C renal it was -83.8% (active); in the assay on UO-31 renal it was -87.1% (active); with TK-10 renal, -76.5% (active); in the assay with ACHN renal it was -100% (active). Moreover, the growth was -91.5% (active) with CAKI-1 renal; -89.6% (active) in the assay with A498 renal; 4.68% (active) in the assay on CCRF-CEM leukemia; -15.2% (active) in the assay with MOLT-4 leukemia; -9.6% (active) in the assay on SR leukemia; -4.48% (active) in the assay on RPMI-8226 leukemia. For the same compound, the growth with OVCAR-8 ovarian was -51.7% (active); in the assay with OVCAR-5 ovarian it was -99.8% (active); with OVCAR-4 ovarian, -87% (active); with SK-OV-3 ovarian, -85.3% (active); with IGROV1 ovarian, -92.8% (active); in the assay on OVCAR-3 ovarian, -73.7% (active). Further, the growth in the assay with NCI/ADR-RES ovarian is -53.5% (active).

In the case of `O=C(Cn1c(-c2ccccc2)nc2ccccc21)N=Nc1c(O)[nH]c2ccc(Br)cc12`, the growth in the assay with SK-MEL-2 melanoma was -8.9% (active); in the assay on EKVX NSCLC, -23.3% (active); in the assay with SN12C renal, 1.91% (active); in the assay with UO-31 renal it was -47.5% (active); with TK-10 renal it was -17.5% (active); in the assay with ACHN renal, -80% (active). For the same compound, the growth was -8.86% (active) in the assay with CAKI-1 renal; -38.1% (active) in the assay with A498 renal; 32.5% with CCRF-CEM leukemia; 20.8% in the assay with MOLT-4 leukemia; -25.7% (active) in the assay with SR leukemia; 21.9% with RPMI-8226 leukemia. Moreover, the growth is -39.2% (active) in the assay on OVCAR-8 ovarian; 0.0575% (active) in the assay on OVCAR-5 ovarian; -62.1% (active) in the assay on OVCAR-4 ovarian; -47.9% (active) with SK-OV-3 ovarian; -41.8% (active) with IGROV1 ovarian; -22.5% (active) with OVCAR-3 ovarian. In addition, the values for the growth in the assay on HS 578T breast and in the assay on NCI/ADR-RES ovarian were -28.8% (active) and -55.7% (active), respectively.

In the case of `O=C(NN1C(=O)/C(=C/C=C/c2ccc([N+](=O)[O-])o2)SC1=S)c1ccc([N+](=O)[O-])cc1`, the growth was -89.8% (active) in the assay with SK-MEL-2 melanoma; -97.8% (active) in the assay on EKVX NSCLC; -99.9% (active) in the assay on SN12C renal; -100% (active) in the assay on UO-31 renal; -98% (active) in the assay with TK-10 renal; -100% (active) in the assay on ACHN renal. Moreover, the growth in the assay on CAKI-1 renal was -100% (active); in the assay with A498 renal, -95.8% (active); in the assay on CCRF-CEM leukemia, -37.2% (active); with MOLT-4 leukemia it was -3.98% (active); in the assay with SR leukemia, -5.7% (active); with RPMI-8226 leukemia it was -30.6% (active). The growth with OVCAR-8 ovarian was -75.5% (active); in the assay on OVCAR-5 ovarian it was -100% (active); in the assay on OVCAR-4 ovarian it was -99% (active); with SK-OV-3 ovarian, -100% (active); in the assay on IGROV1 ovarian, -96.4% (active); in the assay with OVCAR-3 ovarian it was -97.1% (active). The growth in the assay with HS 578T breast is -27.3% (active); with NCI/ADR-RES ovarian, -44% (active).

On to `CCCn1c(NC(=O)c2cccc(C(N)=O)c2)nc2ccc(CN3CCCCC3)cc21`, for which the growth in the assay on SK-MEL-2 melanoma is 105%; in the assay with EKVX NSCLC, 103%; in the assay with SN12C renal, 88%; in the assay with UO-31 renal, 65.3%; in the assay on TK-10 renal, 99.3%; with ACHN renal, 60.3%. Further, the growth is 50.2% in the assay on CAKI-1 renal; 159% with A498 renal; 96.4% in the assay with CCRF-CEM leukemia; 98.9% in the assay on MOLT-4 leukemia; 31.4% with SR leukemia; 85.2% in the assay on RPMI-8226 leukemia. The growth in the assay with OVCAR-8 ovarian was 107%; with OVCAR-5 ovarian, 83.3%; in the assay with OVCAR-4 ovarian, 98.5%; in the assay with SK-OV-3 ovarian, 85.9%; with IGROV1 ovarian, 72.4%; in the assay with OVCAR-3 ovarian, 112%. Besides, the growth in the assay on HS 578T breast and with NCI/ADR-RES ovarian was 111% each time.
